# Tau FP inhib – inhibitors of human tau fibril formation. P10636. K18 P301L tau heparin fibrillization, Alexa594 FP, 6 h. Potency, µM (highest dose often 57.7 µM), inactives show top-dose activity, negative = inhibition, usual class: inhibitors. actives 0.39% (n = 280,000); also: nearly all actives have a fitted effect of over 55% in size
#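 Human tau K18 […] P301L fragment, 15 uM unlabeled plus 0.24 uM Alexa 594-labeled tau (final), with compound and 20 uM heparin in 100 mM sodium acetate pH 7; 6 hr at 37 C, then Alexa 594 FP read.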
# Sfp PPTase inh – inhibitors of Bacillus subtilis Sfp phosphopantetheinyl transferase | Potency, µM, for the others: largest response in the series, negative = inhibition, actives largely listed as inhibitors | Biochemical Sfp PPTase activity, qHTS | AID 1490 | actives 3.5% (n = 310,000) | Q9F4F7;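 also: the enzyme is Sfp with the accession as filed and its product quenches rhodamine fluorescence; 0% = enzyme reaction without inhibitor and -100% = no enzyme wells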
#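 Sfp 15 nM + cpd, 15 min RT; start w/ rhodamine-CoA 5 uM, BHQ-2-YbbR 12.5 uM (final); 50 mM Hepes pH 7.6, 10 mM MgCl2, 0.01% NP-40, 0.01% BSA; read 525/598 nm at 0 and 30 min.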
# VDR inhibitor – inhibitors of human vitamin D receptor. VDR-SRC2-3 peptide fluorescence polarization, 2 h. Potency, µM, without a hit: max response, negative = inhibition, usual class: inhibitors. actives 0.93% (n = 400,000)
#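 Inhibition of the VDR/SRC2-3 peptide interaction is quantified by fluorescence polarization. Compounds (23 nl, pintool) incubate with the reagents for 2 hours at ambient room temperature.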
# PLK1 PBD block – PLK1 (human) polo-box domain binding inhibition | P53350 | Plk1 PBD binding of FITC phosphopeptide, fluorescence polarization | Potency, µM, for the others: max response, negative = inhibition, usual class: inhibitors | actives 2.8% (n = 360,000) | AID 720504; also: series mostly up to about 57 µM; nearly all actives have a fitted effect of over 65% in size
# Target sequence (P53350 whole entry, looked up, the tested form may be a part): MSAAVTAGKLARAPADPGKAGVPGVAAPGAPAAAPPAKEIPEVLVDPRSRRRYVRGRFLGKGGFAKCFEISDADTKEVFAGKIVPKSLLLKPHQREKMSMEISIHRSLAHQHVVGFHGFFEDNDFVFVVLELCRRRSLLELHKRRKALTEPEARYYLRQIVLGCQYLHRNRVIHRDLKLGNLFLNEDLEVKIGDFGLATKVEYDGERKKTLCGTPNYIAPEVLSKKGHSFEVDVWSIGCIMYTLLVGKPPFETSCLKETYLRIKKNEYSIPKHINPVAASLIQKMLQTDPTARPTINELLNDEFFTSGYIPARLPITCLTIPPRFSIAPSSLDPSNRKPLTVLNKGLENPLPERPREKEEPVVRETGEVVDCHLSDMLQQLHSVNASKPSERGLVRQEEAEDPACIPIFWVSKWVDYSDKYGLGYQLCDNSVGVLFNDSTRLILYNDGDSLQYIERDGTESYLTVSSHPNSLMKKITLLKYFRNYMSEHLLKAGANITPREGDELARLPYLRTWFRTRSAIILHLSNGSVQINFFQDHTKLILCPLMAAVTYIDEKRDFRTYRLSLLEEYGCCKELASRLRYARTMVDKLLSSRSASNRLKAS
# Tau fluor cs – counter-screen for tau fibril formation inhibitors. tau K18 P301L Alexa594 fluorescence, heparin fibrillization. actives 0.93% (n = 280,000). AID 1463. Potency, µM (doses to about 57.7 µM), for inactives: at the highest dose activity change, negative = decrease; also: nearly all actives have a fitted effect of over 55% in size
#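 Human K18 P301L tau (15 uM unlabeled plus 0.24 uM Alexa 594-labeled, final) in 100 mM sodium acetate pH 7 was mixed with compound and 20 uM heparin and incubated 6 hr at 37 C.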
# Tau ThT inhib – blocks human tau fibril formation measured by thioflavin T | recombinant tau K18 P301L, heparin-induced fibrillization, ThT fluorescence | Potency, µM (titrated, usually from 57.4 µM), for the others: at the highest dose activity, negative = inhibition, most hits filed as inhibitors | actives 2.1% (n = 270,000) | AID 1460; also: nearly all actives have a fitted effect of over 55% in size
#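 Using a mix of unlabeled (15 uM) and Alexa 594-labeled (0.24 uM) tau K18 P301L, heparin-triggered fibrillization over 6 hr at 37 C was scored by ThT fluorescence.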
# An asterisk follows results filed as active; ? = inconclusive; . = not tested or not shown; [ ] = dose if it differs, or a comment. Compounds with a hit are over-represented: about 6% of the library has one in this group of screens. Calls follow the shape of the dose curve; as a rule, active = well fitted curve in the direction sought with a large enough effect; inconclusive = small, poorly fitted or top-dose-only effect, or another doubt; inactive = no such curve, though single readings can be large; an effect the other way counts as inactive or inconclusive. Unless noted, % is scaled to controls: 0 for no effect and ±100 for the full control effect; potency is read from the fitted curve at half-maximal effect.
SMILES,Tau FP inhib,Sfp PPTase inh,VDR inhibitor,PLK1 PBD block,Tau fluor cs,Tau ThT inhib
CCN1CCN(CCNC(=O)c2ccc(/C=C3/Sc4ccccc4N(Cc4cccc(Cl)c4)C3=O)cc2)CC1,?,50µM*,24%,-1%,-22%,?
COc1ccc(Cl)cc1-c1cc(C(=O)Nc2ccc(C(C)(C)C)cc2)[nH]n1,.,.,.,2%,.,.
CCNC(=S)N1CCN(Cc2ccc3c(c2)OCO3)CC1,3%,11%,10%,1%,2%,-6%
CC(=O)O[C@@H]1C(=O)[C@@]2(C)[C@H](O)C[C@H]3OC[C@]3(OC(C)=O)[C@@H]2[C@H](OC(=O)c2ccccc2)[C@@]2(O)C[C@H](OC(=O)[C@@H](O)[C@@H](NC(=O)c3ccccc3)c3ccccc3)C(C)=C1C2(C)C (stereo in doubt),.,?,4%,.,.,.
CCN(CC)c1ccc(/C=N/NC(=O)Cc2nnc(NC(=O)Nc3ccccc3)s2)cc1,7%,14%,5%,-13%,7.1µM*[quencher],?
Cc1ccc2c(CC(=O)Nc3cc(C(F)(F)F)ccc3Cl)coc2c1C,-8%,.,8%,.,-5%,6%
COc1ccc(/C(N)=N/OC(=O)Cc2cccs2)cc1OC,3%,79µM*,0%,2%,-20%,?
Cc1ccc(S(=O)(=O)N2CCCCC2C(=O)N2CCN(c3ccccc3F)CC2)cc1 (stereo not drawn),3%,10%,-5%,0%,-13%,-14%
CCOc1ccc(-c2nc(=S)[nH][nH]2)cc1,1%,?,-9%,-20%,-10%,-16%
CCC(C)(C)n1nnnc1C(c1cc2ccc(OC)cc2[nH]c1=O)N1CCc2ccccc21 (stereo not drawn),8%,10µM*,1%,-9%,?,?
O=C(CNc1ccc(Br)cc1)c1ccc(O)cc1,7%,40µM*,3%,?,?,?
C/C(CCN1CCCc2nc(C)c(C)cc21)=N\OC[C@@H](O)COCc1ccco1,?,13%,.,.,-1%[11.6 µM],-2%[11.5 µM]
COc1ccc(NC(=O)CCCn2c(=O)c3cccn3c3ccccc32)c(OC)c1,-8%,.,2%,.,-15%,?
COc1ccc(NC(=O)Nc2ccc(Cc3ccncc3)cc2)c(OC)c1,?,-5%,-9%,-4%,25µM*[quencher],?
Cc1cccc(NC(=S)NCC23C=CC(O2)C2C(=O)N(c4ccc(Cl)cc4)C(=O)C23)c1 (stereo not drawn),17%,35µM*,?,-13%,-2%,-12%
COc1ccc(-c2cc(C)no2)cc1S(=O)(=O)N1CCOc2ccccc21,-14%,34%,-17%,3%,?,-1%
COc1cccc2c1Oc1ncccc1N(C(=O)CCC(=O)NCCC(C)C)C2,-3%,.,2%,.,-7%,-11%
O=C(CSc1nc(=O)n(Cc2ccco2)c2c1CCC2)NCc1ccccc1,-9%,.,0%,.,-2%,-2%
COCCN=C1Sc2nc3c(C)cccc3cc2CN1Cc1ccco1,-8%,20µM*,89µM*,?,-11%,?
COc1ccc(NC(=O)CSc2n[nH]c(-c3ccco3)n2)cc1,-2%,-18%,0%,0%,-3%,-10%
COCCNCC(=O)Nc1ccccc1Sc1ccccc1,5%,56µM*,-8%,-12%,2%,9%
COc1ccc(/C=N/c2c(-c3ccc(OC)cc3)nc3n2CCS3)cc1,-4%,-20%,9%,-2%,?,14µM*
O=C(CN1c2ccccc2Sc2ccccc21)N/N=C/c1ccccc1,9%,16%,5%,18%,?,-8%
CC(C)C[C@@H](CC#N)N1CCN(Cc2ccccc2)CCC1=O,.,7%,-14%,-12%,.,.
Cc1ccc(S(=O)(=O)N2CCCCC2C(=O)N2CCN(C)CC2)cc1 (stereo not drawn),?,-13%,3%,?,-21%,16µM*

# From PubChem
